In PubChem BioAssay (NCI):
The panel holds about 79,000 compounds, 15% with a hit somewhere; the sample as a whole holds those more often. No stated cut-off is given here; in the data, active means growth inhibition above about 70%; inactive means the rest.

What was measured:
[1] = NCI Yeast Anticancer Drug Screen. Data for the rad50 strain (AID 155);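 further: 0% = growth of vehicle-only cultures of the same strain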; conditions: S. cerevisiae rad50 strain growth inhibition; at 50.0 µM; active compounds read high
How it was run: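 Growth of the mutant yeast was measured after compound exposure and referenced to vehicle-treated cultures.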

[2] = NCI Yeast Anticancer Drug Screen. Data for the mec2-1 strain (AID 157); conditions: S. cerevisiae mec2-1 strain, at 50.0 µM, active compounds read high
How it was run: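 Each compound was tested on mec2-1 yeast, a strain altered in DNA damage repair or cell cycle control. Growth inhibition is reported relative to vehicle.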

[3] = NCI Yeast Anticancer Drug Screen. Data for the sgs1 mgt1 strain (AID 161);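 further: 0% = growth of cultures given vehicle only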; conditions: S. cerevisiae sgs1 mgt1 strain, at 50.0 µM, active compounds read high
How it was run: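 Genetically altered yeast, compound exposure, growth inhibition relative to vehicle.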

[4] = NCI Yeast Anticancer Drug Screen. Data for the cln2 rad14 strain (AID 165);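 further: 0% = growth equal to vehicle treated cultures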; conditions: S. cerevisiae cln2 rad14 strain, at 50.0 µM, active compounds read high
How it was run: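 Test compounds were added to cln2 rad14 yeast cultures; inhibition of growth was then determined by comparison with vehicle treatment.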

[5] = NCI Yeast Anticancer Drug Screen. Data for the bub3 strain (AID 167); conditions: S. cerevisiae bub3 mutant strain, at 50.0 µM, active compounds read high
How it was run: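 Whole-cell yeast assay. The mutant strain was incubated with compounds, and growth inhibition was determined by comparison with vehicle-treated cells.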

[6] = NCI Yeast Anticancer Drug Screen. Data for the mlh1 rad18 strain (AID 175); conditions: S. cerevisiae mlh1 rad18 strain growth inhibition; at 50.0 µM; active compounds read high
How it was run: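 Inhibition values reflect reduced growth of mutant yeast versus vehicle-treated controls following compound exposure; the mutations affect DNA damage repair.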

Measured: growth inhibition

CNSC1CCC2(C)C(=CCC3C2CCC2(C)C(C(C)CCCC(C)C)CCC32)C1 (centres undefined)
inactive: [1] -1.3% | [2] 1.7% | [3] -9.6% | [4] -5.05% | [5] -3% | [6] 10%

CC1=C(O)c2cc3c(cc2C(=O)C1=O)OCO3
inactive: [1] -21.5% | [2] -0.95% | [3] -15% | [4] -15.6% | [5] -18.4% | [6] 26.9%

O=c1[nH][nH]c(=O)c2c1ncn2Cc1ccccc1
inactive: [1] 34.9% | [2] -17% | [3] 1.7% | [4] -49.5% | [5] -14.9% | [6] -25.5%

CCCCOC(=O)C(C)OC(=O)/C=C\C(=O)OC(C)C(=O)OCCCC (centres undefined)
inactive: [1] 7.5% | [2] -7.5% | [3] 6.9% | [4] 4.05% | [5] 2.4% | [6] 15.9%

CCSC(C(OC(C)=O)C(OC(C)=O)C(COC(C)=O)OC(C)=O)n1cnc2c(=S)nc[nH]c21 (centres undefined)
inactive: [1] 6.75% | [2] -0.45% | [3] 9.35% | [4] 18.8% | [5] -1.55% | [6] 1.7%

O=C(O)c1nc(-c2ccc(S(=O)(=O)O)cc2)[nH]c1C(=O)O
inactive: [1] -7.15% | [2] -0.25% | [3] 14% | [4] -24.8% | [5] -6.05% | [6] -3.6%

CC(C)N(C(C)C)C1C=CC(N(C(C)C)C(C)C)CC1 (centres undefined)
inactive: [1] 5% | [2] -15.9% | [3] 2.3% | [4] -33.6% | [5] -7.3% | [6] -0.35%

COc1cc(/C=C(\C)c2ccc3c(c2)OCO3)cc(OC)c1OC
inactive: [1] 15% | [2] 12.6% | [3] 35% | [4] 5.15% | [5] 12.8% | [6] -5.85%

CC(=O)Nc1c(C(N)=O)cnn1-c1ccccc1
inactive: [1] 17.9% | [2] 26.6% | [3] 17.7% | [4] -0.2% | [5] 24.5% | [6] 36.9%

O=C(CCCl)NNC1=NCCCN1
inactive: [1] 2.5% | [2] -14.3% | [3] -15.4% | [4] 23.2% | [5] -4.35% | [6] -0.05%

C1CCC(NCCNC2CCCCC2)CC1
inactive: [1] 11.8% | [2] -16.9% | [3] 5.5% | [4] 18.6% | [5] -2.8% | [6] 10.3%

COC(=O)c1nc(N)nc(C(=O)OC)c1C(=O)c1ccco1
inactive: [1] 3.95% | [2] -4.25% | [3] 30.3% | [4] -3.7% | [5] 1.55% | [6] 26.5%

CS(=O)(=O)C(C#N)S(C)(=O)=O
inactive: [1] -1.85% | [2] -1.05% | [3] -6.05% | [4] -19.2% | [5] 40.9% | [6] -10.1%

CCc1n[nH]c(=O)n1/N=C/c1ccccc1O
inactive: [1] -9.2% | [2] 3.8% | [3] -5.75% | [4] 3.4% | [5] -0.35% | [6] 24.6%

Cc1ccc(S(=O)(=O)N/N=C2/CC3CCC2C3)cc1 (centres undefined)
inactive: [1] 5% | [2] 1.3% | [3] -19.7% | [4] -9.4% | [5] 17.3% | [6] -15.3%

CCCCNC(=O)c1ccc(C(C)C)cc1
inactive: [1] 9.2% | [2] -0.95% | [3] 0.4% | [4] -4.15% | [5] -0.9% | [6] -5.05%

COc1ccc(/C=C/C(=O)N(C)C)cc1
inactive: [1] 3.1% | [2] 5.65% | [3] -0.15% | [4] 12.4% | [5] -2.5% | [6] -3.05%

NC(=S)NCc1ccccc1C(O)c1ccccc1 (centres undefined)
inactive: [1] 18.8% | [2] 13.8% | [3] -0.75% | [4] 18.3% | [5] 18.5% | [6] 21.2%

O=C(Cc1csc(N=Nc2c(O)[nH]c3ccccc23)n1)Nc1ccccc1
inactive: [1] -16.2% | [2] -24.4% | [3] -6.35% | [4] -8.75% | [5] -7.05% | [6] 10.9%

CCOC(=O)c1cnc(SC)nc1Nc1ccc(OC)cc1
inactive: [1] 47.4% | [2] 8.55% | [3] 7.35% | [4] 9.6% | [5] 21.2% | [6] 50.1%

CC(=O)NC(=O)CC(=O)c1ccccc1
inactive: [1] -2.2% | [2] -12.8% | [3] -13.4% | [4] 13.9% | [5] -4.7% | [6] -18.3%

CCOC(=O)c1[nH]c(C(=O)O)c(C(=O)OCC)c1C
inactive: [1] 7.3% | [2] 3.7% | [3] 4.85% | [4] -12.8% | [5] -5.3% | [6] -10.1%

COC1(OC)CCCc2c1no[n+]2[O-]
inactive: [1] -43.4% | [2] -11.3% | [3] -50.2% | [4] -16.7% | [5] 16.5% | [6] -21.2%

COc1cc(OC)cc(Oc2nc3ccc(C(F)(F)F)cc3nc2-c2ccccc2)c1
inactive: [1] -33.1% | [2] -44.8% | [3] -7.85% | [4] -28.3% | [5] -27.4% | [6] -14.3%

Cc1c(N)cc2c(c1N)C(C)(C)CC2(C)C
inactive: [1] 1.35% | [2] -2.2% | [3] -0.4% | [4] -6.35% | [5] 11.1% | [6] -4.6%

Oc1cc(CN2COc3ccccc32)c(O)cc1CNC1CCCCC1
inactive: [1] -6.65% | [2] -4.95% | [3] -25.6% | [4] 62.5% | [5] -33.7% | [6] -12.3%

O=[N+]([O-])C(=C1NCCN1)C(Cl)=C(Cl)Cl
inactive: [1] -43% | [2] -27.9% | [3] 5.3% | [4] -18.6% | [5] -1.2% | [6] -26%

CCOC(=O)C(=O)Cc1cc(=O)n(C)c2ccccc12
inactive: [1] 12.5% | [2] 16.1% | [3] 16.4% | [4] 1.8% | [5] 13.9% | [6] 1.5%

CC(=O)OCC1OC(OC(C)=O)C(N)C(OC(C)=O)C1OC(C)=O (centres undefined)
inactive: [1] 2.15% | [2] 11.8% | [3] 11.9% | [4] 9.05% | [5] -15.9% | [6] 19.4%

C=C1C(=O)OC2CC(=C)C3CC=C(C)C3CC12 (centres undefined)
inactive: [1] 41.8% | [2] 21.5% | [3] 19% | [4] 41.6% | [5] 25.8% | [6] 44.1%

CCOC(=O)C12CCC(=O)C=C1[C@@H](C)C(=O)CC2 (some centres undefined)
inactive: [1] -20.1% | [2] -48.6% | [3] -41.1% | [4] -10.2% | [5] -34.7% | [6] -23.4%

OCC(O)CNc1ncnc2ccccc12 (centres undefined)
inactive: [1] -1.65% | [2] -11.8% | [3] 3.4% | [4] -26.4% | [5] 1.7% | [6] 10.2%

C[N+](C)(N)CCS(N)(=O)=O
inactive: [1] 0.15% | [2] -9.8% | [3] 5.6% | [4] -22.4% | [5] 26.7% | [6] 0.5%

Cc1cc2c(cc1C)NC1=C(N2)OC(c2ccc(Cl)cc2)C1=O (centres undefined)
inactive: [1] 19.9% | [2] 16.2% | [3] 44.6% | [4] 2% | [5] 21.1% | [6] 44.1%

C/C(CC(C)C)=N\NC(=O)Nc1ccccc1Cl
inactive: [1] 4.5% | [2] 5.7% | [3] -2.4% | [4] -3.85% | [5] 26.7% | [6] 6.35%

CC(=O)C(C(C)=O)[N+](=O)[O-].CC(=O)C(C(C)=O)[N+](=O)[O-].[Cu]
inactive: [1] 17.1% | [2] -2.95% | [3] -6.75% | [4] -40.5% | [5] 23.6% | [6] 10.6%

O=C1C2=C(CCC2)C(=O)N1c1ccc(N2C(=O)C3=C(CCC3)C2=O)cc1
inactive: [1] -12.6% | [2] -4.55% | [3] -16.2% | [4] -15.4% | [5] -10.6% | [6] -13.2%

CCc1ccc(OC/C=C(\C)CCC2OC2(C)CC)cc1 (centres undefined)
inactive: [1] -4.15% | [2] 4.5% | [3] 19.8% | [4] 4% | [5] 32% | [6] -2.8%

O=C(Nc1ccc(Cl)cc1)/C(Cc1cccc[n+]1[O-])=N\Nc1ccc([N+](=O)[O-])cc1[N+](=O)[O-]
inactive: [1] -19.4% | [2] -17% | [3] -6.2% | [4] -7.15% | [5] -26.6% | [6] -20.2%
